From PubChem BioAssay (NCI)
The panel holds about 83,000 compounds, 20% with a hit somewhere; the sample as a whole holds those more often.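 In brief: 96-well plates, 48 h treatment, single concentration, percent growth endpoint.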 A number with no mark means an inactive call. Calls of active or inactive are those of the source.

Each molecule was assayed on HCT-116 colon (assay: NCI-60 one-dose screen, 48 h (100 = growth as untreated, 0 = no growth, -100 = all killed)). Conditions: 10 µM unless noted.
Experimental: Growth inhibition of the HCT-116 human tumor cell line is measured as a screen for anti-cancer activity. Cells are grown in 96 well plates and exposed to the test compound for 48 hours. Compounds are tested at a single concentration, which is 10^-5 M for most compounds. The reported endpoint is percent growth (GI% or GIPRCNT), where numbers from 0 - 100% represent growth inhibition, and numbers from -100% - 0 represent cell death. For example, a value of 40 represents 60% growth inhibition. A value of 0 means no net growth occurred over the course of the experiment. A value of -40 indicates 40% of cells at the beginning of the experiment died by the end of the experiment. A value of -100 means all cells are dead at the end of the experiment.
NCI-60 Human Tumor Cell Lines Screen was performed using the standard one-dose NCI protocol, which is described in more detail at https://dtp.cancer.gov/discovery_development/nci-60/default.htm.
Compounds with GIPRCNT values below 10 were considered active. Activity score was based on GIPRCNT using the following formula: […]
Score is 0 for GIPRCNT values of 100 or above, 50 for GIPRCNT values of 0, and 100 for GIPRCNT values of -100.
In the case of `O=C(Nc1ccc(Br)cc1)Nc1ccccc1Cl`, the growth is reported as 71.8%.
With `COc1ccccc1NC(=O)OCC12COCN1COC2` the growth was 113%.
`CCNS(=O)(=O)c1ccc(C)cc1` gave a growth of 113%.
`CC(C)CC(NC(=O)OCC1c2ccccc2-c2ccccc21)C(=O)O` (stereo not given) was tested, and the growth was 103%.
Work on `CNCc1ccccc1CN(CC(=O)Nc1ccc2c(c1)CC1(C2)C(=O)Nc2ncccc21)C(=O)C(C)(C)C` (stereo not given) yielded a growth of 105%.
Work on `CCOC(=O)C1=C(C)NC(SCc2nnc(-c3ccc(Cl)cc3)o2)=NC1c1ccc(Br)cc1` (stereo not given) yielded a growth of 48.6%.
Work on `CCCCN(CCCC)CCC(O)c1cc2ccc(C(F)(F)F)cc2c2cc(C(F)(F)F)ccc12` (stereo not given) yielded a growth of 30.5%.
In the case of `C#CC[C@@H]1C[C@]2(C)[C@H]3CC[C@@H]4[C@H]5C(C(=C)C)CC[C@]5(C(=O)NCCN(CCN)CCN)CC[C@@]4(C)[C@]3(C)CC[C@H]2C(C)(C)[C@H]1OC(C)=O` (stereo not given in full), the growth is reported as 2.57% (active).
For `CCOC(=O)c1ccccc1SC(C[N+](=O)[O-])c1ccccc1` (stereo not given), the growth was 3.98% (active).
For `CCN(CC)CCCC(C)Nc1cnc(C(=O)Nc2ccc(Cl)c3cccnc23)cn1` (stereo not given), the growth was -52.4% (active).
For `O=C(CCc1nc2sc3c(c2c(=O)[nH]1)CCC3)NCc1cn(-c2ccccc2)nc1-c1ccccc1`, the growth was -27.1% (active).
In the case of `Nc1c(C(=O)c2ccc(Br)cc2)sc2nc3c(cc12)CCCC3`, the growth is reported as 98.5%.
For `O=C1C2=C(C(=O)c3c(O)ccc(O)c31)N(c1ccc(N3CCOCC3)nc1)Cc1ccccc1O2`, the growth was -84.5% (active).
Work on `CNC(=O)c1cc(Oc2ccc(NC(=O)c3nc(S(C)(=O)=O)sc3-c3ccc(F)cc3)cc2)ccn1` yielded a growth of 85.3%.
Molecule `Cc1ccc(-c2cnc3sc4ccc(Cl)cc4n23)cc1` has a growth of 89%.
With `COc1ccc(C2=CC(c3ccc(OC)cc3Br)N3C=CSC3=N2)cc1` (stereo not given) the growth was -100% (active).
`Cc1nc([C@H]2CC[C@H]3[C@@H]4CCC5=CC(=O)CC[C@]5(C)[C@H]4CC[C@]23C)cs1` was tested, and the growth was 28.3%.
For `O=Cc1ccc2nc(C(Cl)(Cl)Cl)ccc2c1`, the growth was 96.7%.
`CCOC(CN1CCN(CC(C)C(=O)c2ccccc2)CC1)c1ccccc1` (stereo not given) showed a growth of 109%.
For `COc1cc(Cn2c(-c3ccccc3)cc3c2-c2oncc2CC3)cc(OC)c1OC`, the growth was 25.3%.
`CCCCNCCC(O)c1cc2ccc(C(F)(F)F)cc2c2cc(C(F)(F)F)ccc12` (stereo not given) was tested, and the growth was -87.3% (active).
`Brc1cccc(-n2ncc3c(Nc4ccc(-c5nnc(-c6ccccc6)o5)cc4)ncnc32)c1` was tested, and the growth was 94.7%.
In the case of `Fc1ccc(-c2nnc(N3CCOCC3)c3ccccc23)cc1`, the growth is reported as 87.9%.
For `CCCC(CCC)NCC(O)c1cc(-c2ccc(C(F)(F)F)cc2)nc(C(F)(F)F)c1` (stereo not given), the growth was -70.8% (active).
For `C#CC[C@@H]1C[C@]2(C)[C@H]3CC=C4[C@H]5[C@@H](C)[C@H](C)CC[C@]5(C(=O)NCCCN5CCN(CCCN)CC5)CC[C@@]4(C)[C@]3(C)CC[C@H]2C(C)(C)[C@H]1OC(C)=O`, the growth was -83.9% (active).
In the case of `Fc1cnccc1-c1nc2ccc3[nH]ncc3c2c2c1CCCC2`, the growth is reported as 7.21% (active).
Work on `COS(=O)(=O)CCN(CCOS(C)(=O)=O)S(C)(=O)=O` yielded a growth of 100%.
For `CCOC(=O)C1=C(C)NC(SCc2nnc(-c3ccc(Cl)cc3)o2)=NC1c1ccc(Cl)cc1` (stereo not given), the growth was 46.2%.
In the case of `CC(=O)[C@@]1(O)[C@H](C)C[C@H]2[C@@H]3C=C(C)C4=Cc5c(cnn5-c5ccccc5)C[C@]4(C)[C@H]3[C@@H](O)C[C@@]21C`, the growth is reported as 14.4%.
For `COc1ccc2[nH]cc(C(c3ccc(Cl)cc3)N3CCCC3)c2c1` (stereo not given), the growth was 96.5%.
`COc1cccc(NC(=O)c2c(-c3ccccc3)c(-c3ccccc3)n[nH]c2=O)c1` was tested, and the growth was 94.9%.
In the case of `COc1cc(C)cc2oc3oc(=O)c(-c4csc(-c5cc6ccccc6oc5=O)n4)cc3c(=O)c12`, the growth is reported as 106%.
In the case of `C#CC[C@@H]1C[C@]2(C)[C@H]3CC=C4[C@H]5[C@@H](C)[C@H](C)CC[C@]5(C(=O)NCCCCN)CC[C@@]4(C)[C@]3(C)CC[C@H]2C(C)(C)[C@H]1OC(C)=O`, the growth is reported as -56.4% (active).
Molecule `Cc1cc(-c2nnc(/C=C/c3ccc4c(c3)OCO4)o2)n[nH]1` has a growth of 48.1%.
`CC(C)c1[nH]ncc1-c1nc2ccc3[nH]ncc3c2c2c1CCCC2` was tested, and the growth was 12.2%.
`COc1ccc(Br)c2ccccc12` showed a growth of 108%.
`NNC(=O)Cc1ccccc1` gave a growth of 90.6%.
For `O=C(/C=C/c1cccc([N+](=O)[O-])c1)c1ccc(Nc2nc(N3CCCCC3)nc(N3CCCCC3)n2)cc1`, the growth was -34.5% (active).
Work on `O=C(NC1CC1)c1ccc(-c2nc3ccc4[nH]ncc4c3c3c2CCCC3)cc1` yielded a growth of 17%.
With `Cc1nc2ccc(Nc3nc(N4CCOCC4)nc(N4CCN(C)CC4)n3)cc2n1Cc1ccccc1` the growth was 71.3%.
